The text below walks through data of PubChem BioAssay.

A short description of assay [1]: antimalarial activity against Dd2 strain (AID 2302;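 active = growth inhibition above 50% at the single 2 µM test dose, taken to imply half-maximal potency below 2 µM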;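 also: 0% = DMSO untreated growth and 100% = chloroquine plus artemisinin killed control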). The conditions noted are these: P. falciparum Dd2 in RBCs, LDH growth readout, 72 h; at 2 µM; active compounds read high.
A short description of assay [2]: HepG2 cytotoxicity, primary screen, cytotoxicity control for P. falciparum antimalarial project, cell-based, ATP luminescence (AID 2303;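 active = inhibition above 50%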;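 also: 0% = DMSO wells and 100% = digitonin-killed cells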). The following applies: HepG2 viability, 24-48 h, at 10 µM, active compounds read high.
For assay [3], the target named is L-lactate dehydrogenase (Plasmodium falciparum (isolate CDC / Honduras)) (UniProt Q27743). As to the kind of experiment: PfLDH activity inhibition – cell lysate, 3D7 strain, counter-screen for P. falciparum growth inhibition project (AID 2304).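 Also: 0% = vehicle and 100% = reference inhibitor.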 The conditions noted are these: P. falciparum 3D7 crude extract, LDH APAD/NBT absorbance; at 2 µM; active compounds read high.
The nature of assay [4]: inhibition of 3D7 malaria parasite growth – strain 3D7 (AID 2306).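 Also: 0% = DMSO wells and 100% = chloroquine plus artemisinin control wells.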 The following applies: P. falciparum 3D7 erythrocytic growth, LDH absorbance, 72 h; at 2 µM; active compounds read high.
In assay [5] the target is Calcium-dependent protein kinase 1 (Plasmodium falciparum (isolate 3D7)) (UniProt P62344). Put plainly: PfCDPK1 kinase inhibitors, biochemical, TCAMS library (AID 1159585; cut-off not given, nearly all actives have IC50 up to about 0.98 µM;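 also: inhibitors leave more ATP so luminescence rises with inhibition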). The conditions noted are these: recombinant PfCDPK1, Kinase-Glo ATP depletion luminescence. For orientation: In Kinase-Glo more light means more ATP remaining.
The target in assay [6] is Plasmodium falciparum protein kinase 6 (PK6, PF3D7_1337100) (UniProt Q8IDW1). As to the kind of experiment: PfPK6 kinase inhibitors, biochemical, TCAMS library (AID 1159586). The following applies: recombinant PfPK6, Kinase-Glo ATP depletion luminescence.
The target of assay [7] is Protein kinase 7 (PK7), Plasmodium falciparum 3D7 (PF3D7_0213400) (UniProt Q7YTF7). As to the kind of experiment: inhibition of Plasmodium PK7 catalytic activity – biochemical, TCAMS antimalarial set, Kinase-Glo luminescence (AID 1159587). The following applies: recombinant PfPK7, Kinase-Glo ATP depletion luminescence.
Assay [8] deals with Calcium-dependent protein kinase 4 (Plasmodium falciparum (isolate 3D7)) (UniProt Q8IBS5). As to the kind of experiment: PfCDPK4 kinase inhibitors, biochemical, TCAMS library (AID 1159588; cut-off not given, nearly all actives have IC50 up to about 0.91 µM). The conditions noted are these: recombinant PfCDPK4, Kinase-Glo ATP depletion luminescence.

A number with no mark means an inactive call. For part of these data: Results with a measured potency or affinity are listed apart. The source made the active and inactive calls. Unless noted, no rule for the calls is given here.

What is called inhibition is the drop in the measured response relative to a control, in per cent.

Sequence of Protein kinase 7 (PK7), Plasmodium falciparum 3D7 (PF3D7_0213400) (Q7YTF7 1-343): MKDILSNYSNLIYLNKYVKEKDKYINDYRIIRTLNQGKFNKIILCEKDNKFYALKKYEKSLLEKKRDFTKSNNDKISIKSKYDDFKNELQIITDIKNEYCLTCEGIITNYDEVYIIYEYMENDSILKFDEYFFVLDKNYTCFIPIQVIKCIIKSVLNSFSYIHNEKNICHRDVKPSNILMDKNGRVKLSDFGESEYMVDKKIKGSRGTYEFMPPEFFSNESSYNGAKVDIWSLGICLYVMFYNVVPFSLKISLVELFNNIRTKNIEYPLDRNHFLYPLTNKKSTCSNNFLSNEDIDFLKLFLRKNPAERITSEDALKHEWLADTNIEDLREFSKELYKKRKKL
Sequence of Calcium-dependent protein kinase 1 (Plasmodium falciparum (isolate 3D7)) (P62344 whole entry, looked up): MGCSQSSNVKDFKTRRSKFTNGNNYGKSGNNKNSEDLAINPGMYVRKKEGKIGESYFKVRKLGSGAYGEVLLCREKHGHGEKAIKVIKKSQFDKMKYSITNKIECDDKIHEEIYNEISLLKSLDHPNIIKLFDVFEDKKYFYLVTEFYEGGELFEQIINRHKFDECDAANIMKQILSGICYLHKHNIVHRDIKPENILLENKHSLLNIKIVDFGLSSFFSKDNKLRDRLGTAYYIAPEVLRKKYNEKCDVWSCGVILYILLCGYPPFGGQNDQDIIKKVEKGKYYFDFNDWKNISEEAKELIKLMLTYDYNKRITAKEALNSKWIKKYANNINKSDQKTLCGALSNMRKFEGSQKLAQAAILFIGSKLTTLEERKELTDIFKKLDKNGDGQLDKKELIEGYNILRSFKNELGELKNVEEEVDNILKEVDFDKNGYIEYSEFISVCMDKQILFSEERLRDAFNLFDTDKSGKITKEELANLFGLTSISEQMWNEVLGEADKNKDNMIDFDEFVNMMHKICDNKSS
Sequence of Plasmodium falciparum protein kinase 6 (PK6, PF3D7_1337100) (Q8IDW1 1-305): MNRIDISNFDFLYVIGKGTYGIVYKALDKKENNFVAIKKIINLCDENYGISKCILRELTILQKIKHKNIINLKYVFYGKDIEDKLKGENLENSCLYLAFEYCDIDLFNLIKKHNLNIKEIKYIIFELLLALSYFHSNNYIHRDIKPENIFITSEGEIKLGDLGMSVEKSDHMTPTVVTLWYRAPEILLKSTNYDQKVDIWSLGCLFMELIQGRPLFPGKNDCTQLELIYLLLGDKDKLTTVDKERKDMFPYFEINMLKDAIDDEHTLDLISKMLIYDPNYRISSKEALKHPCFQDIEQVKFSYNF
Sequence of Calcium-dependent protein kinase 4 (Plasmodium falciparum (isolate 3D7)) (Q8IBS5 whole entry, looked up): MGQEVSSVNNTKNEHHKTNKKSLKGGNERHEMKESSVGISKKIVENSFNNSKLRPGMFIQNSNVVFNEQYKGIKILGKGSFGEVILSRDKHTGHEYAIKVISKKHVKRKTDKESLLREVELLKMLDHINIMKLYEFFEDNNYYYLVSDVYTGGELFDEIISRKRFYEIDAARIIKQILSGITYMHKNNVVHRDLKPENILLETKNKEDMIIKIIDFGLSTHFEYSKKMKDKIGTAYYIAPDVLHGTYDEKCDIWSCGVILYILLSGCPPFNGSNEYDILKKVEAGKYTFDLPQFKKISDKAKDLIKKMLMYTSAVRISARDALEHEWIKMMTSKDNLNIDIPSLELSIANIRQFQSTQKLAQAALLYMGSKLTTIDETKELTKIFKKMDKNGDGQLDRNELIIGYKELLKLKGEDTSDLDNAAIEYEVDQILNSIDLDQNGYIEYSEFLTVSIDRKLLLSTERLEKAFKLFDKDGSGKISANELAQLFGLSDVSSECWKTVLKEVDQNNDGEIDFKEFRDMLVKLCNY
Sequence of L-lactate dehydrogenase (Plasmodium falciparum (isolate CDC / Honduras)) (Q27743 whole entry, looked up): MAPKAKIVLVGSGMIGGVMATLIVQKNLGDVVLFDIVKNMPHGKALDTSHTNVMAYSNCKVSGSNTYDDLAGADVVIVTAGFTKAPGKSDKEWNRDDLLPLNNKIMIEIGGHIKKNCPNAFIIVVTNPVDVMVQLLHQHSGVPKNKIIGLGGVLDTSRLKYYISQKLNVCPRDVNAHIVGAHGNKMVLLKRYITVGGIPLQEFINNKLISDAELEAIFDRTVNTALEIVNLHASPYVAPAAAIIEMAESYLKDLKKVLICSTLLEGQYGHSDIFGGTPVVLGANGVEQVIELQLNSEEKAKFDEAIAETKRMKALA

Regarding `O=C(NC1CCN(Cc2ccccc2O)C1)c1ccc(Cl)c(Cl)c1` (centres undefined), the growth inhibition in assay [1] was 62% (active); in assay [4], 92% (active). In addition, the inhibition is -9% in assay [2] and -1% in assay [3]. Moreover, the outcome in assay [5], in assay [6], in assay [7] and in assay [8] was inactive.
In the case of `COc1cc(NC(=O)c2nn(CCCN3CCC(N4CCCC4)CC3)cc2-c2ccc(Cl)c(Cl)c2)cc(OC)c1OC`, the growth inhibition was 100% (active) in assay [1] and 103% (active) in assay [4]. In addition, the inhibition is 76% (active) in assay [2] and -5% in assay [3]. In addition, the result in assay [5], in assay [6], in assay [7] and in assay [8] was inactive.
Take `CC(=O)N1N=C(c2[nH]c3ccc(Br)cc3c2C)OC1c1ccccc1` (centres undefined): the growth inhibition in assay [1] is 68% (active); in assay [4] it was 86% (active). For the same molecule, the inhibition in assay [2] was 8%; in assay [3], 0%. For the same molecule, the outcome in assay [5], in assay [6], in assay [7] and in assay [8] was inactive.
